Source: PubChem
Most compounds without a hit are left out; they make up all but 3.4% or so of the library.
Vif imaging – inhibitors of HIV Vif. 340,000 compounds, 0.35% hits. AID 602346. HEK293T cells, Vif self-association by quenched fluorescence, imaging, 24 h. inhibition, % at 7.49 µM; in the data active = inhibition above about 50%, passing the limit was not always enough; inconclusive = no clear call, values can overlap the other calls; inactive = below about 31%
HSF1 activator – increases HSF-1 driven luciferase reporter signal | NIH3T3-HGL HSF-1 luciferase reporter, MG132, 8 h; 100% = twice DMSO control signal | activation, % at 9 µM | 300,000 compounds, 1.7% hits | AID 504408;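 active = mean replicate activation of at least 50% with a set share of replicates each reaching 50%; inconclusive = only one of those two conditions met; inactive = mean below 50% and too few replicates reaching it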
HSF1 inh – HSF1 inhibition; 300,000 compounds, 0.77% hits; NIH3T3-HGL HSE-luciferase, MG132-induced, luminescence 8 h; hits give low values; activity change, negative = inhibition, % at 7.5 µM (by protocol);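 active = more than half of replicate wells show activity change below -50%, luminescence cut by over half; inconclusive = some wells, but at most half, below -50%; inactive = no replicate well below -50%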;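 note: luciferase reports HSF-1 transcriptional activity via heat shock element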
esBAF inh – inhibitors of esBAF chromatin remodeling in mouse ES cells; reporter increase, % at 12.5 µM; 350,000 compounds, 2% hits; Bmi1-luciferase knock-in reporter, 24 h; 100% = twice the neutral-well signal; in the data active = activation above about 40%; inconclusive = no clear call, values can overlap the other calls;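 note: a rise in the Bmi1 reporter signal indicates esBAF inhibition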
Each line names hits and unclear results; the compound was inactive in the other large screens.

COc1ccc(CC(=O)N2CCC3(CC2)NCCc2[nH]cnc23)cc1	none
O=C(N/N=C/c1ccc(OCc2ccc(F)cc2)cc1)c1ccccc1	none (no result: HSF1 activator, HSF1 inh, esBAF inh)
COc1cc(Cl)c(C)cc1NC(=O)CN1C(=O)C2CC=CCC2C1=O (configuration not stated)	Vif imaging 58.8 (no result: HSF1 activator, HSF1 inh)
CCOC(=O)C/C(=N\Nc1ncnc2ccccc12)c1ccccc1	esBAF inh 43
COc1cccc2cc(C(=O)OC3CCN(C)CC3)c(=O)oc12	HSF1 inh -68
Clc1ccc(-c2cc(COc3ccccc3)on2)cc1	HSF1 activator inconclusive, esBAF inh 51
CN1C(=O)c2cc(NC(=O)c3cnccn3)ccc2OC[C@H]2O[C@H](CC(=O)NC3CCC3)CC[C@@H]21	none (no result: Vif imaging, HSF1 activator, HSF1 inh)
O=[N+]([O-])c1cccc(/C=C/c2ccc3cccc(O)c3n2)c1	none
Cc1ccc(NC(=O)c2ccc(NC(=O)c3ccccc3)cc2)cc1C	none
CCOC(=O)C1(Cc2cccc(F)c2)CCN(Cc2nc(CC)[nH]c2C)CC1	Vif imaging 85
COc1cc(/C=C/C(=O)OCC(=O)N2CCCc3ccccc32)ccc1OCC#N	none (no result: Vif imaging, HSF1 activator, HSF1 inh)
Cc1cc2c(c(=O)n1C)C(Cc1ccccc1)C(C#N)=C(N)O2 (configuration not stated)	esBAF inh 50
CC(=O)c1ccc(OCC(=O)N2CCCC2c2ccc3c(c2)OCCCO3)cc1 (configuration not stated)	none (no result: HSF1 activator, HSF1 inh)
CC(=O)Nc1ccc(NC(=O)c2ccccc2F)cc1	none (no result: HSF1 activator, HSF1 inh)
CCOc1cc(/C=C2/NC(=O)N(Cc3ccccc3F)C2=O)ccc1O	HSF1 activator 86
CCCN(C)C[C@H]1Oc2cc(C#CC3CCCC3)ccc2S(=O)(=O)N([C@H](C)CO)C[C@H]1C	none (no result: Vif imaging, HSF1 activator, HSF1 inh)
CN(C)S(=O)(=O)c1ccc(C(=O)OCc2nnc(-c3ccccc3)o2)cc1	none (no result: esBAF inh)
O=S(=O)(Cc1cc(-c2ccc(Cl)cc2)no1)c1ccccc1	esBAF inh 51
O=C(OC1CCCCC1)c1cc2ccccc2oc1=O	HSF1 activator 52
O=C(N[C@@H]1C=C[C@@H](CC(=O)N2CCOCC2)O[C@H]1CO)c1ccc2c(c1)OCO2	none (no result: Vif imaging, HSF1 activator, HSF1 inh)
COc1ccccc1CNC(=O)C[C@@H]1C[C@@H]2c3cc(NC(=O)Nc4ccc(C(F)(F)F)cc4)ccc3O[C@@H]2[C@H](CO)O1	none (no result: Vif imaging, HSF1 activator, HSF1 inh)
O=C(C[C@@H]1C[C@H]2c3cc(NC(=O)NC4CCCCC4)ccc3O[C@H]2[C@H](CO)O1)NCc1cccnc1	none (no result: Vif imaging, HSF1 activator, HSF1 inh)
O=S(=O)(NCc1cc(-c2ccc(Cl)cc2)no1)c1ccccc1	none
Cc1ccc(NC(=O)CC(=O)c2ccccc2)cc1C	esBAF inh 75
COCCNc1oc(-c2ccc(C)cc2)nc1C#N	esBAF inh 65.3
Cc1ccc(S(=O)(=O)N(C)C[C@H]2Oc3c(NC(=O)c4ccc(-c5nccs5)cc4)cccc3C(=O)N([C@@H](C)CO)C[C@@H]2C)cc1	none (no result: Vif imaging, HSF1 activator, HSF1 inh)
CCCNC(=O)C[C@@H]1CC[C@@H]2[C@H](COC[C@@H](O)CN2C(=O)Nc2c(C)noc2C)O1	none (no result: Vif imaging, HSF1 activator, HSF1 inh)
Cc1ccc2[nH]c(C(=O)N3CCCCC3)cc2c1	esBAF inh 58
COc1ccc(S(=O)(=O)N(C)C[C@H]2Oc3c(NC(=O)Nc4ccccc4)cccc3C(=O)N([C@H](C)CO)C[C@H]2C)cc1	none (no result: Vif imaging, HSF1 activator, HSF1 inh)
CN(C)C(=O)c1ccc2c(c1[N+](=O)[O-])C(=O)c1ccccc1C2=O	none (no result: esBAF inh)
CCCNC(=O)N[C@H]1CC[C@@H](CC(=O)NC2CCCCC2)O[C@H]1CO	none (no result: Vif imaging, HSF1 activator, HSF1 inh)
COCCNc1oc(/C=C/c2ccccc2)nc1C#N	Vif imaging 55.3 (no result: esBAF inh)
C[C@@H]1CN([C@H](C)CO)C(=O)c2cc(-c3ccccc3)cnc2O[C@@H]1CN(C)Cc1ccccn1	none (no result: Vif imaging, HSF1 activator, HSF1 inh)
O=C(NCCc1ccccc1)c1ccc(Cl)cc1[N+](=O)[O-]	esBAF inh 62
CCN(CC)C1CCN(C(=O)c2cc(COc3ccc(F)cc3Cl)on2)C1 (configuration not stated)	none
CNc1ccc(-c2cccc(CO)c2)cn1	esBAF inh 41 (no result: HSF1 activator, HSF1 inh)
O=C(N/N=C/c1ccccn1)c1cc(-c2ccc(Cl)cc2)nc2ccccc12	HSF1 activator 147.3 (no result: esBAF inh)
O=C(CCCc1ccccc1)c1ccc2c(c1)OCCO2	HSF1 inh -89 (no result: Vif imaging)
O=C1/C(=C\c2cccnc2)CCc2ccccc21	none
O=C(/C=C/c1ccccc1)NCCC1=CCCCC1	esBAF inh 71.2
CCc1ccc(N(C(=O)c2ccco2)C(C(=O)NC2CCCC2)c2ccncc2)cc1 (configuration not stated)	esBAF inh 42 (no result: Vif imaging)
Cc1ccc(CNC(=O)CSc2c3c(nc4ccc(Cl)cc24)CCCC3)o1	HSF1 activator 120
CCOC(=O)c1cnc(-c2ccccc2)nc1N(C)C	esBAF inh 75
Cc1nnc(CN(C)C(=O)c2cc(COc3ccc(F)cc3Cl)on2)o1	esBAF inh 52.5
CCOC(=O)C1(Cc2ccccc2)CCN(Cc2cnn(C(C)C)c2)CC1	none
COc1ccc(OCC(=O)N2CCN(c3cccc(Cl)c3)CC2)cc1	none (no result: esBAF inh)
CCc1nnc(NC(=O)c2nc(S(=O)(=O)Cc3ccc(C)cc3)ncc2Cl)s1	HSF1 inh -60
O=c1cc(-c2ccccc2Cl)oc2cccc(O)c12	none
COc1ccc(Cl)cc1NC(=O)CN(C)C(=O)Cn1c(=O)oc2ccccc21	HSF1 inh -58
COc1ccc(-c2cc(C(=O)N3CCCCC3)no2)cc1OC	esBAF inh 59
CCCNC(=O)N1C[C@H](C)[C@H](OC)CN(C)C(=O)c2ccc(NC(C)=O)cc2OC[C@H]1C	none (no result: Vif imaging, HSF1 activator, HSF1 inh)
CCCN(C)C[C@H]1Oc2ncc(C#CC3CC3)cc2C(=O)N([C@@H](C)CO)C[C@H]1C	none (no result: Vif imaging, HSF1 activator, HSF1 inh)
c1ccc(-c2cc3nc(NCc4cccs4)ccn3n2)cc1	esBAF inh 67 (no result: HSF1 activator, HSF1 inh)
CCCNC(=O)C[C@@H]1CC[C@H]2[C@H](COc3ccc(NC(=O)Nc4cccc(C)c4)cc3C(=O)N2C)O1	none (no result: Vif imaging, HSF1 activator, HSF1 inh)
CCNC(=O)C[C@@H]1CC[C@H]2[C@H](COc3ccc(NC(=O)Nc4ccccc4C)cc3C(=O)N2C)O1	none (no result: Vif imaging, HSF1 activator, HSF1 inh)
COC(=O)c1ccccc1NC(=O)Cn1cnc2cc(C)c(C)cc21	Vif imaging 71
COC(=O)c1ccc(CSc2nnnn2-c2ccc(C)cc2C)o1	HSF1 activator 71
Cc1noc(C)c1S(=O)(=O)Nc1ccc2c(c1)C(=O)N([C@@H](C)CO)C[C@H](C)[C@@H](CN(C)C(=O)Nc1ccc(C(F)(F)F)cc1)OCCCC[C@@H](C)O2	none (no result: Vif imaging, HSF1 activator, HSF1 inh)
CN1CCN(C(=O)c2ccc(CS(=O)(=O)c3c(Cl)cccc3Cl)o2)CC1	none
